Values joined by “and” are separate entries in the source; they are usually repeats but may differ in a detail not shown here. Identical values can stand only once. Inconclusive results are not listed. Active and inactive are the calls of the source. Calls follow the shape of the dose curve; as a rule, active = well fitted curve in the direction sought with a large enough effect in the repeat runs; inconclusive = weak or mixed curves; inactive = no such curve, though single readings can be large; an effect the other way counts as inactive or inconclusive.

Data on 39 compounds can be found in PubChem BioAssay (Tox21).
% is scaled to controls: 0 for no effect and ±100 for the full control effect.

The first experiment is described as follows: qHTS assay to identify small molecule antagonists of the retinoid acid receptor (RAR) signaling pathway - cell viability counter screen (AID 1159551). Also: nearly all actives have a fitted effect of over 35% in size. Also: potency is read from the fitted curve at half-maximal effect. The settings on record: C3RL4 cells viability, ATP luminescence (CellTiter-Glo), 6 h; series mostly up to 92.4 µM; activity change, negative = cytotoxicity: at the top concentration. The procedure, abridged: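 C3RL4 RARE-luciferase line; cpds + retinol 1 uM final, 6 h, 37 C/5% CO2; CellTiter-Glo ATP luminescence, 30 min RT.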
`CC[N+]1(CC)CCC(OC(=O)C(O)(c2ccccc2)c2ccccc2)C1` (configuration not stated): the “activity change, negative = cytotoxicity” value was 0.589% [at 42.5 µM] (inactive).
Turning to `[O]=[Cr](=[O])([OH])[O][Cr](=[O])(=[O])[OH]`, the Potency is 17.4 µM (active) and 27.3 µM (active).
As to `C[C@@H]1CC2=CC(=O)CC[C@@H]2[C@H]2CC[C@@]3(C)[C@@H](CC[C@]3(C)O)[C@@H]21`, the “activity change, negative = cytotoxicity” value was 3.18% [at 42.5 µM] (inactive).
In the case of `CCCCc1ccccc1`, the “activity change, negative = cytotoxicity” value is -0.547% (inactive).
On the same count and under the same terms, for `CC(=O)C(Cl)C(=O)N(C)C` (configuration not stated) the value was -3.73% (inactive); for `Clc1ccc(C2(Cn3cncn3)OCCO2)c(Cl)c1`, 1.23% (inactive); for `CCC1COC(Cn2cncn2)(c2ccc(Cl)cc2Cl)O1` (configuration not stated), -3.79% (inactive).
For the compound `COc1c2c(cc3c1OCO3)CCN(C)C2`, the “activity change, negative = cytotoxicity” value is -1.27% [at 42.5 µM] (inactive).
As to `CNC(=O)Oc1cc(C)cc(C(C)C)c1`, the “activity change, negative = cytotoxicity” value was 6.36% (inactive).
For `CSC(C)(C)/C=N/O`, the “activity change, negative = cytotoxicity” value was 0.0042% (inactive).
In the case of `Nc1cc(Cl)ccc1Cl`, the “activity change, negative = cytotoxicity” value was 1.89% (inactive).
On to `C=CCBr`, for which the “activity change, negative = cytotoxicity” value is -0.364% (inactive).
`CC[C@H](C)[C@H]1O[C@]2(C=C[C@@H]1C)C[C@@H]1C[C@@H](C/C=C(\C)[C@@H](O[C@H]3C[C@H](OC)[C@@H](O[C@H]4C[C@H](OC)[C@@H](NC)[C@H](C)O4)[C@H](C)O3)[C@@H](C)/C=C/C=C3\CO[C@@H]4[C@H](O)C(C)=C[C@@H](C(=O)O1)[C@]34O)O2`: the Potency is 13.7 µM (active).
Consider `N#CCCl`, for which the “activity change, negative = cytotoxicity” value is -1.23% (inactive).
Still for that read-out and setting: for `c1cc[n+]2c(c1)-c1cccc[n+]1CC2` the value was 0.573% [at 42.5 µM] (inactive).
On the same count and under the same terms, with `CN=C=O` the figure was 0.975% (inactive); with `O=C1C[C@@H]2OCC=C3CN4CC[C@]56c7ccccc7N1[C@H]5[C@H]2[C@H]3C[C@H]46`, 0.91% [at 42.5 µM] (inactive).

The next experiment can be described thus: qHTS assay to identify small molecule agonists of the retinoic acid receptor (RAR) signaling pathway (AID 1159553). To be noted: C3RL4 RARE luciferase reporter, agonist, 6 h; series mostly up to 73.3 µM; activation: at the top concentration. The gist of the method: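 RARE-luc C3RL4 cells; overnight attachment 37 C/5% CO2; compound (DMSO) 6 hr; luciferase reagent, 30 min RT; luminescence read-out.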
With `Nc1ccc(Cl)cc1C(=O)c1ccccc1F`, the “activation” value was -0.0658% (inactive).
Still for that read-out and setting: with `CCc1cccc(C)c1N(C(=O)CCl)[C@@H](C)COC` the figure was -0.656% (inactive).
`COP(=O)(OC)O/C(=C\Cl)c1cc(Cl)c(Cl)cc1Cl`: the “activation” value was -3.61% (inactive).
With `CCOP(=S)(OCC)SC(CCl)N1C(=O)c2ccccc2C1=O` (configuration not stated), the “activation” value was 0.564% (inactive).
Take `COC(=O)C(C)N(C(=O)c1ccco1)c1c(C)cccc1C` (configuration not stated): the “activation” value was -3.99% (inactive).
On the same count and under the same terms, for `CCCCCON=O` the value was -0.475% [at 94.8 µM] (inactive).
Regarding `CC(C)N(C(=O)SC/C(Cl)=C/Cl)C(C)C`, the “activation” value was -5.21% [at 94.8 µM] (inactive).
Still for that read-out and setting: with `CC[N+]1(CC)CCC(OC(=O)C(O)(c2ccccc2)c2ccccc2)C1` (configuration not stated) the figure was 2.01% (inactive); with `[O]=[Cr](=[O])([OH])[O][Cr](=[O])(=[O])[OH]`, -0.315% [at 94.8 µM] (inactive); with `C[C@@H]1CC2=CC(=O)CC[C@@H]2[C@H]2CC[C@@]3(C)[C@@H](CC[C@]3(C)O)[C@@H]21`, -4.25% (inactive).
On the same count and under the same terms, with `CCC1COC(Cn2cncn2)(c2ccc(Cl)cc2Cl)O1` (configuration not stated) the figure was -4.97% (inactive); with `COc1c2c(cc3c1OCO3)CCN(C)C2`, -0.733% (inactive); with `CNC(=O)Oc1cc(C)cc(C(C)C)c1`, -5.78% (inactive).
For the compound `N#CCCl`, the “activation” value was 1.76% [at 94.8 µM] (inactive).
On the same count and under the same terms, with `c1cc[n+]2c(c1)-c1cccc[n+]1CC2` the figure was 0.201% (inactive).
Same read-out and setting: with `O=C1C[C@@H]2OCC=C3CN4CC[C@]56c7ccccc7N1[C@H]5[C@H]2[C@H]3C[C@H]46` the figure was -2.83% (inactive).

The nature of a further experiment: qHTS assay to identify small molecule antagonists of the estrogen related receptor (ERR) signaling pathway from Tox21 library - cell viability counter screen (AID 1224834). Also: nearly all actives have a fitted effect of over 30% in size. Also: potency is read from the fitted curve at half-maximal effect. To be noted: ERR reporter cells viability, CellTiter-Fluor, 17.5 h; series mostly up to 92.4 µM; viability change, negative = cytotoxic: at the top concentration. The procedure, abridged:
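Multiplexed viability counter screen in ERR cells: 17.5 h compound exposure at 37 C, CellTiter-Fluor added, 30 min at 37 C/5% CO2, fluorescence read.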
For `COc1ccc2c(c1OC)C(=O)O[C@@H]2[C@H]1c2cc3c(cc2CCN1C)OCO3`, the Potency was 9.59 µM (active).
In the case of `CC(Cc1ccc(OCC(=O)O)cc1)NCC(O)c1csc(C(F)(F)F)n1` (configuration not stated), the “viability change, negative = cytotoxic” value was 1.63% (inactive).
Same read-out and setting: for `O=c1c2ccccc2c(=O)c2c1cc(Cl)c1[nH]c3c([nH]c12)c(Cl)cc1c(=O)c2ccccc2c(=O)c13` the value was -2.48% (inactive).
Take `C=Cc1cccc(CCl)c1`: the “viability change, negative = cytotoxic” value is 1.75% [at 240 µM] (inactive).
For `CNC(C)(C)Cc1ccccc1`, the “viability change, negative = cytotoxic” value is 1.64% [at 42.5 µM] (inactive).
On the same count and under the same terms, with `CCC(C)Br` (configuration not stated) the figure was 2.48% (inactive); with `OCC(Br)CBr` (configuration not stated), 1.7% (inactive); with `ClC1=C(Cl)[C@]2(Cl)[C@H]3[C@H]([C@@H]4C=C[C@H]3C4)[C@@]1(Cl)C2(Cl)Cl`, -6.53% (inactive).
Same read-out and setting: with `CCOP(=S)(OCC)SC(CCl)N1C(=O)c2ccccc2C1=O` (configuration not stated) the figure was -5.05% (inactive); with `Oc1ccc(Cl)c(Cl)c1`, -8.71% (inactive).
Same read-out and setting: for `COC(=O)C(C)N(C(=O)c1ccco1)c1c(C)cccc1C` (configuration not stated) the value was -0.18% (inactive); for `COP(=S)(NC(C)C)Oc1ccc(C)cc1[N+](=O)[O-]` (configuration not stated), -8.85% (inactive); for `Clc1ccc(C(Cl)(Cl)Cl)cc1Cl`, 3.45% (inactive).
With `Cc1ccc(C)c2ccccc12`, the “viability change, negative = cytotoxic” value was 0.989% (inactive).
The same measure, in the same setting: with `COc1cnc(OC)n2nc(NS(=O)(=O)c3c(OCC(F)F)cccc3C(F)(F)F)nc12` the figure was 5.73% (inactive).
Turning to `CC(O)C(=O)[O][Hg][c]1ccccc1` (configuration not stated), the Potency is 4.33 µM (active).
In the case of `CCCCCON=O`, the “viability change, negative = cytotoxic” value was 1.97% (inactive).
The same measure, in the same setting: with `CNC(=O)/C=C(\C)OP(=O)(OC)OC` the figure was 0.608% (inactive); with `CC(C)N(C(=O)SC/C(Cl)=C/Cl)C(C)C`, 0.358% (inactive).
The same measure, in the same setting: with `CC[N+]1(CC)CCC(OC(=O)C(O)(c2ccccc2)c2ccccc2)C1` (configuration not stated) the figure was 1.78% [at 42.5 µM] (inactive).
As for `[O]=[Cr](=[O])([OH])[O][Cr](=[O])(=[O])[OH]`, the Potency is 13.8 µM (active) and 24.3 µM (active).
On to `C[C@@H]1CC2=CC(=O)CC[C@@H]2[C@H]2CC[C@@]3(C)[C@@H](CC[C@]3(C)O)[C@@H]21`, for which the “viability change, negative = cytotoxic” value is -15.6% [at 42.5 µM] (inactive).
Same read-out and setting: with `CCCCc1ccccc1` the figure was 0.395% (inactive).
Still for that read-out and setting: with `CC(=O)C(Cl)C(=O)N(C)C` (configuration not stated) the figure was -11.3% (inactive).
On the same count and under the same terms, for `Clc1ccc(C2(Cn3cncn3)OCCO2)c(Cl)c1` the value was 3.78% (inactive).
Take `COc1c2c(cc3c1OCO3)CCN(C)C2`: the “viability change, negative = cytotoxic” value was -1.34% [at 42.5 µM] (inactive).
As for `CNC(=O)Oc1cc(C)cc(C(C)C)c1`, the “viability change, negative = cytotoxic” value is -6.31% (inactive).
On the same count and under the same terms, for `CSC(C)(C)/C=N/O` the value was 5.29% (inactive); for `Nc1cc(Cl)ccc1Cl`, 2.54% (inactive); for `C=CCBr`, -0.254% (inactive).
Consider `CC[C@H](C)[C@H]1O[C@]2(C=C[C@@H]1C)C[C@@H]1C[C@@H](C/C=C(\C)[C@@H](O[C@H]3C[C@H](OC)[C@@H](O[C@H]4C[C@H](OC)[C@@H](NC)[C@H](C)O4)[C@H](C)O3)[C@@H](C)/C=C/C=C3\CO[C@@H]4[C@H](O)C(C)=C[C@@H](C(=O)O1)[C@]34O)O2`, for which the Potency is 8.63 µM (active).
For the compound `c1cc[n+]2c(c1)-c1cccc[n+]1CC2`, the “viability change, negative = cytotoxic” value was 3.42% [at 42.5 µM] (inactive).
Still for that read-out and setting: for `CN=C=O` the value was 0.676% (inactive); for `O=C1C[C@@H]2OCC=C3CN4CC[C@]56c7ccccc7N1[C@H]5[C@H]2[C@H]3C[C@H]46`, -10.7% [at 42.5 µM] (inactive).
